A selection: hits, their analogues and other compounds. The true share with any hit is near 1.3%.
TRPV1 potentiator – human TRPV1 potentiation; Q8NER1; potentiation, % at 8.33 µM; TRPV1-expressing cells, Fluo-8 calcium influx, capsaicin EC20 potentiation; 0.02% of 320,000 active; in the data active = potentiation above about 80%; inconclusive = between about 30% and that limit; note: 0% is about no effect
Target sequence (Q8NER1 whole entry, looked up): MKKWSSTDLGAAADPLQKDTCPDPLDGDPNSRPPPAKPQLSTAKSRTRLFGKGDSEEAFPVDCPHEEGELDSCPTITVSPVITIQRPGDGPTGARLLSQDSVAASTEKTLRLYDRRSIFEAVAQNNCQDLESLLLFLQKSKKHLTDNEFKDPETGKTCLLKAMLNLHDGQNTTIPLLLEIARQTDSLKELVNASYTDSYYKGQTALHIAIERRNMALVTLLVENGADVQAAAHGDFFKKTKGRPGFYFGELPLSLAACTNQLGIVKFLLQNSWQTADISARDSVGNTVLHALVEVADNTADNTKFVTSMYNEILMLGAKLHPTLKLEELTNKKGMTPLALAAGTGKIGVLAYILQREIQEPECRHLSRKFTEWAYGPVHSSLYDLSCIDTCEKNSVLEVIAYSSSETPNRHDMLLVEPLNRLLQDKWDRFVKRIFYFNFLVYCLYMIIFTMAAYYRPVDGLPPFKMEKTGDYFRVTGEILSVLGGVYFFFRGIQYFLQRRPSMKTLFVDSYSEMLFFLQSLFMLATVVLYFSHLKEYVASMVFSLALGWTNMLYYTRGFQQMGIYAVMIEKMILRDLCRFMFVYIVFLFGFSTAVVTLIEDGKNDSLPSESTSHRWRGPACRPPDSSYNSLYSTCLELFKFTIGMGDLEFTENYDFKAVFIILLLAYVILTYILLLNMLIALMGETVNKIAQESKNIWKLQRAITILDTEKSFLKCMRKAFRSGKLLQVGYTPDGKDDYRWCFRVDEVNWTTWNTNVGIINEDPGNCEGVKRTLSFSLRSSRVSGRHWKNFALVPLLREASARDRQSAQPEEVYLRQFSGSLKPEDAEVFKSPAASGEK
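Fluo-8 calcium influx in TRPV1-expressing cells, kinetic read (ex 480/em 520 nm). Compound added and read 3 min for agonist activity, followed by capsaicin at EC20 final and 2 min further read for enhancement.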
TRPML1 ag – activates the human TRPML1 channel. Q9GZU1. TRPML1-expressing cells, Ca2+ dye fluorescence, FDSS. activation, % (no concentration beside the values). 0.12% of 410,000 active. AID 624414; in the data active = activation above about 50%; inconclusive = mostly about 30% to 49%; note: 0% is about no effect
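Cells: TRPML1-DL, 1X Tet inducer, ~16 h at 37 degrees C/5% CO2. Dye: ABD Ca8 no-wash + quencher, 45-90 min RT. Read: 10 s baseline, compound add, 110 s agonist phase; 54-4 EC80 (4uM final), 110 s antagonist phase.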
TRPML1 inh – human mucolipin-1 channel inhibition; 0.02% of 390,000 active; TRPML1-inducible cells, Ca2+ dye fluorescence, FDSS; hits give low values; inhibition of EC80 agonist-evoked calcium signal; AID 624415; activity change, negative = inhibition, % (concentration not given with the values); in the data active = activity change below about -50%; inconclusive = between about -30% and that limit;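 note: stimulus is agonist 54-4 at its EC80 concentration; % is set by controls: 0 for no effect and ±100 for the full control effect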
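Calcium fluorescence in TRPML1-DL cells induced overnight with Tet: a 110 s read after compound pin addition, then a 110 s antagonist read after challenge with 54-4 at 4 uM final (EC80).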
KCNH2 WT inh – KCNH2 (human, wildtype) channel inhibition; U2OS, BacMam KCNH2, thallium flux FluxOr; hits give low values; activity change, % at 1.84 µM; Q12809; 0.37% of 340,000 active;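 active = maximum activity change below -70%; inconclusive = maximum activity change between -70% and -50%; inactive = maximum activity change above -50%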; note: % is set by controls: 0 for no effect and ±100 for the full control effect
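U2OS cells transduced with wild-type KCNH2 virus are loaded with FluxOr dye for 45 min, and thallium flux is measured in kinetic reads before and after stimulation buffer. Rate constants are normalized to DMSO controls.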
TRPV1 agonist – human TRPV1 agonism | Q8NER1 | TRPV1-expressing cells, Fluo-8 calcium influx, agonist mode | activation, % at 8.33 µM | 0.19% of 320,000 active; in the data active = activation above about 80%; inconclusive = between about 30% and that limit; note: 0% is about no effect
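Fluo-8 calcium influx in TRPV1-expressing cells, kinetic read (ex 480/em 520 nm). Compound added and read 3 min for agonist activity, followed by capsaicin at EC20 final and 2 min further read for enhancement.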
KCNH2 3.1 inh – blocks the human KCNH2 3.1 channel isoform; 0.95% of 340,000 active; AID 720553; activity change, % (tested at about 1.8 µM); U2OS KCNH2 3.1, thallium flux FluxOr; hits give low values;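 active = maximum activity change below -70%; inconclusive = maximum activity change from -70% to -50%; inactive = maximum activity change above -50%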;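 note: thallium influx rate constant from kinetic fluorescence after stimulation buffer; % is set by controls: 0 for no effect and ±100 for the full control effect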
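Normalized rate constant (relative to positive and negative DMSO controls) derived from a 2 min kinetic fluorescence read after stimulation; U2OS cells expressing the 3.1 isoform via virus at 1.77 x 10^8 /mL.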
An asterisk follows results filed as active.

What do the screens show for `CC1(C)CC(O)CC(C)(C)N1CC(O)COCc1ccccc1` (configuration not stated)?
TRPV1 potentiator: 2.9; TRPML1 ag: -0.6; TRPML1 inh: 2.7; KCNH2 WT inh: 3.5; TRPV1 agonist: 2.2; KCNH2 3.1 inh: -81.3*

Results for COc1ccc(CNCCC(c2ccc(F)cc2)c2ccc(OC(C)C)cc2)cc1OC (configuration not stated) ?
TRPV1 potentiator: -17.7; TRPML1 ag: 0.5; TRPML1 inh: 22.4; KCNH2 WT inh: -36.6; TRPV1 agonist: 17.9; KCNH2 3.1 inh: inconclusive

Results for COc1ccc(-n2nc3c(N4CCCC(C(=O)NCc5ccc(C)cc5)C4)nnc(C)c3c2C)cc1 (configuration not stated) ?
TRPML1 ag: 2.2; TRPML1 inh: 60.9

Results for CC(=O)Nc1ccc(SCC(=O)NC(=O)c2ccc(S(=O)(=O)N(C)C)cc2)cc1 ?
TRPML1 ag: 0.2; TRPML1 inh: 8.4; KCNH2 WT inh: -94.2*; KCNH2 3.1 inh: 10.5

How did CCOC(=O)c1sc(NC(=O)Cn2nnc3sc4c(c3c2=O)CCCC4)nc1C do in these assays?
TRPV1 potentiator: 7.5; TRPML1 ag: 4.7; TRPML1 inh: 7.0; KCNH2 WT inh: 2.0; TRPV1 agonist: -2.4; KCNH2 3.1 inh: 18.8

How did Cc1nn(-c2ccccc2)c2nc(C3CC3)cc(C(=O)Nc3cccc(F)c3)c12 do in these assays?
TRPML1 ag: -0.1; TRPML1 inh: -7.9

Results for Nc1ccc2nc3c(=O)n(CCc4ccccc4)c(=O)[nH]c3nc2c1 ?
TRPV1 potentiator: -15.1; TRPML1 ag: 74.9*; TRPML1 inh: -27.9; KCNH2 WT inh: -8.5; TRPV1 agonist: 107.3*; KCNH2 3.1 inh: -6.2

What do the screens show for `C[C@H](CO)N1C[C@H](C)[C@@H](CN(C)C(=O)Nc2ccc3c(c2)OCO3)Oc2ccc(NC(=O)Nc3ccc(C(F)(F)F)cc3)cc2C1=O`?
TRPML1 ag: -0.2; TRPML1 inh: -2.7; KCNH2 WT inh: -2.3; KCNH2 3.1 inh: 5.0

Results for CC(=O)N(C)c1ccc(OCC(O)Cn2c3ccc(Cl)cc3c3cc(Cl)ccc32)cc1 (configuration not stated) ?
TRPV1 potentiator: 7.2; TRPML1 ag: 4.9; TRPML1 inh: 39.5; KCNH2 WT inh: -75.5*; TRPV1 agonist: -3.0; KCNH2 3.1 inh: -29.1

How did Cc1nn(CC(=O)N2CCc3ccccc32)c(C)c1S(=O)(=O)NC(C)(C)C do in these assays?
TRPML1 ag: 1.0; TRPML1 inh: 39.6; KCNH2 WT inh: -282.9*; KCNH2 3.1 inh: -21.4

Results for Cc1cccc(CN2CCC(C(=O)Nc3cccc(-c4cccc(F)c4)c3)CC2)n1 ?
TRPV1 potentiator: -15.9; TRPML1 ag: 0.2; TRPML1 inh: -2.1; KCNH2 WT inh: -73.7*; TRPV1 agonist: 16.1; KCNH2 3.1 inh: -93.7*

How did COc1ccc(C(=O)NCC(c2ccc(N(C)C)cc2)N2CCc3ccccc32)cc1 (configuration not stated) do in these assays?
TRPML1 ag: 0.8; TRPML1 inh: 7.8

How did CCNc1ccc(/C=C/c2ccnc3ccccc23)cc1 do in these assays?
TRPML1 ag: 19.1

Results for O=C(O)c1cccc(NS(=O)(=O)c2ccc(-c3ccc(S(=O)(=O)Nc4cccc(C(=O)O)c4)cc3)cc2)c1 ?
TRPV1 potentiator: -7.8; TRPML1 ag: 0.9; TRPML1 inh: -8.7; KCNH2 WT inh: -7.7; TRPV1 agonist: 3.7; KCNH2 3.1 inh: -8.3

What do the screens show for `CCn1c(=O)c2cc(C(=O)NCCCN3CCN(c4ccc(F)cc4)CC3)sc2c2ccccc21`?
TRPML1 ag: -0.6; TRPML1 inh: 11.2

Results for CCc1cc2c(=O)n(Cc3ccco3)c(SCC(=O)N3CCCc4ccccc43)nc2s1 ?
TRPV1 potentiator: -2.4; TRPML1 ag: 1.0; TRPML1 inh: -21.5; KCNH2 WT inh: -8.4; TRPV1 agonist: 22.7; KCNH2 3.1 inh: -77.4*

Results for CCOc1ccc(C(=O)c2cn(CC(=O)Nc3ccc(F)cc3)c3cc4c(cc3c2=O)OCCO4)cc1 ?
TRPML1 ag: 0.8; TRPML1 inh: 9.5

What do the screens show for `COc1ccc(-c2[nH]c(-c3ccccc3)nc2SCC(=O)Nc2ccc3c(c2)OCO3)cc1`?
TRPML1 ag: 0.9; TRPML1 inh: -8.9

What do the screens show for `CCOC(=O)c1c(NC(=O)CNC2CCCCC2)sc(C)c1C`?
TRPV1 potentiator: -0.3; TRPML1 ag: 0.2; TRPML1 inh: -3.2; KCNH2 WT inh: 6.0; TRPV1 agonist: -1.9; KCNH2 3.1 inh: -83.2*

How did CCOC(=O)c1cc(CC)sc1/N=C/C1C(=O)CC(C)(C)CC1=O do in these assays?
TRPV1 potentiator: -4.8; TRPML1 ag: 0.9; TRPML1 inh: 1.8; KCNH2 WT inh: -24.5; TRPV1 agonist: 5.3; KCNH2 3.1 inh: -74.9*

Results for COc1ccc(C(=O)C=Cc2ccc(OCc3ccccc3)c(OC)c2)cc1OC ?
TRPML1 ag: 2.6; TRPML1 inh: 35.0; KCNH2 WT inh: -11.4; KCNH2 3.1 inh: -71.6*

What do the screens show for `CCN(CC)Cc1c(C(=O)N/N=C/c2ccc(OCc3ccccc3C)cc2)nnn1-c1nonc1N`?
TRPV1 potentiator: 21.0; TRPML1 ag: 0.2; TRPML1 inh: -14.6; KCNH2 WT inh: -122.9*; TRPV1 agonist: -2.4; KCNH2 3.1 inh: -96.3*

What do the screens show for `C=CCn1cc(CN2CCC(C(=O)Nc3cccc(-c4cccc(F)c4)c3)CC2)c(C)n1`?
TRPV1 potentiator: 3.2; TRPML1 ag: 0.4; TRPML1 inh: -9.8; KCNH2 WT inh: -6.4; TRPV1 agonist: 10.0; KCNH2 3.1 inh: -49.2

Results for CC(C)(C)C(=O)N1CCN(c2ccnc3cc(Cl)ccc23)CC1 ?
TRPV1 potentiator: 0.7; KCNH2 WT inh: 5.3; TRPV1 agonist: 15.0; KCNH2 3.1 inh: -32.4

Results for COc1ccc(-n2nc3c(c2NC(=O)c2c(F)cccc2Cl)CS(=O)C3)cc1 (configuration not stated) ?
TRPV1 potentiator: -7.1; TRPML1 ag: -0.6; TRPML1 inh: 22.8; KCNH2 WT inh: -4.1; TRPV1 agonist: 24.1; KCNH2 3.1 inh: -78.0*

Results for COc1cc(Cl)c(C)cc1NC(=O)c1cnc(N2CCCCC2)c2ccccc12 ?
TRPML1 ag: 69.0*; TRPML1 inh: -15.2

How did CN(N=O)c1ccc(/C=C/c2ccccc2)cc1 do in these assays?
TRPML1 ag: -0.8

How did Cc1ccc(S(=O)(=O)N2CCC(C(=O)NNC(=O)c3ccccc3)CC2)cc1 do in these assays?
TRPV1 potentiator: 1.4; TRPML1 ag: 0.8; TRPML1 inh: 3.8; KCNH2 WT inh: 14.9; TRPV1 agonist: 1.4; KCNH2 3.1 inh: -115.4*

What do the screens show for `CC(C)(C)NC(=O)Cn1c(SCC(N)=O)nc2ccccc21`?
TRPV1 potentiator: -2.1; TRPML1 ag: 0.8; TRPML1 inh: 2.2; KCNH2 WT inh: -6.5; TRPV1 agonist: 2.1; KCNH2 3.1 inh: -89.5*

What do the screens show for `COc1cc(/C=C/c2ccnc3ccccc23)ccc1N(C)C`?
TRPML1 ag: 57.7*

Results for O=C(O)c1ccc(/C=N/NC(=O)c2ccc(CN3c4cccc5cccc(c45)S3(=O)=O)cc2)cc1 ?
TRPV1 potentiator: -2.9; TRPML1 ag: 1.0; TRPML1 inh: 0.1; KCNH2 WT inh: -7.7; TRPV1 agonist: -0.1; KCNH2 3.1 inh: -22.7
